Screening data: PubChem, National Center for Advancing Translational Sciences (NCATS)
Pol iota inh: DNA polymerase iota (human) inhibition; 390,000 tested, 1% active; Potency, µM (titrated, usually from 115 µM), inactives show top-dose activity, negative = inhibition, usual class: inhibitors; AID 588590; Pol iota fluorescent replication assay, 10 min; Q9UNA4
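Fluorescent replication assay read twice, at 0 min and 10 min after adding 50 nM (final) substrate. Enzyme (10 nM) and compounds were first incubated 15 min at room temperature; enzyme-free buffer wells were negative controls.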
APEX1 inh: APE1 (human) endonuclease inhibition. recombinant APE1, TAMRA/BHQ-2 abasic DNA cleavage fluorescence. P27695. 350,000 tested, 0.35% active. Potency, µM (top dose mostly 65.8 µM), for the others: at the top dose activity change, negative = inhibition, most hits filed as inhibitors;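 note: plate controls were vehicle for no effect and reference inhibitor for full effect; nearly all actives have a fitted effect of over 55% in size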
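Step 1: APE1 (0.75 nM) with compound, 15 min RT. Step 2: add 50 nM fluorophore/quencher THF duplex. Step 3: three fluorescence reads 60 s apart (525/598 nm); read 3 minus read 1 = reaction progress.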
Pol beta inh: inhibitors of human DNA polymerase beta. AID 485314. Pol beta primer extension/strand displacement, fluorescence kinetic. 340,000 tested, 1.3% active. P06746. Potency, µM (top dose mostly 114 µM), for inactives: at the highest dose activity change, negative = inhibition, usual class: inhibitors; note: % is set by controls: 0 for no effect and ±100 for the full control effect
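10 nM enzyme + cpd, 15 min RT; start with substrate 50 nM final; read 0 min and after 10 min RT. Corrected, normalized data; 4-parameter Hill curve fit.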
Pol kappa inh: blocks human DNA polymerase kappa activity | Q9UBT6 | purified Pol kappa, fluorescent DNA synthesis assay, 10 min | Potency, µM (top dose mostly 107 µM), without a hit: top-dose activity, negative = inhibition, usual class: inhibitors | 400,000 tested, 0.53% active | AID 588579; note: % is set by controls: 0 for no effect and ±100 for the full control effect
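Activity was followed as the change in fluorescence between reads at 0 and 10 min after starting the reaction with 50 nM substrate. Beforehand, 10 nM polymerase had been preincubated with compound for 15 min at room temperature.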
L3MBTL1 block: L3MBTL1 (human) inhibition. Q9Y468. AlphaScreen L3MBTL1–H3K9me1 peptide binding. Potency, µM (titrated, usually from 57.1 µM), for the others: at the top dose activity, negative = inhibition, most hits filed as inhibitors. 230,000 tested, 0.66% active. AID 485360; note: % is set by controls: 0 for no effect and ±100 for the full control effect; nearly all actives have a fitted effect of over 60% in size
Target sequence (Q9Y468 whole entry, looked up): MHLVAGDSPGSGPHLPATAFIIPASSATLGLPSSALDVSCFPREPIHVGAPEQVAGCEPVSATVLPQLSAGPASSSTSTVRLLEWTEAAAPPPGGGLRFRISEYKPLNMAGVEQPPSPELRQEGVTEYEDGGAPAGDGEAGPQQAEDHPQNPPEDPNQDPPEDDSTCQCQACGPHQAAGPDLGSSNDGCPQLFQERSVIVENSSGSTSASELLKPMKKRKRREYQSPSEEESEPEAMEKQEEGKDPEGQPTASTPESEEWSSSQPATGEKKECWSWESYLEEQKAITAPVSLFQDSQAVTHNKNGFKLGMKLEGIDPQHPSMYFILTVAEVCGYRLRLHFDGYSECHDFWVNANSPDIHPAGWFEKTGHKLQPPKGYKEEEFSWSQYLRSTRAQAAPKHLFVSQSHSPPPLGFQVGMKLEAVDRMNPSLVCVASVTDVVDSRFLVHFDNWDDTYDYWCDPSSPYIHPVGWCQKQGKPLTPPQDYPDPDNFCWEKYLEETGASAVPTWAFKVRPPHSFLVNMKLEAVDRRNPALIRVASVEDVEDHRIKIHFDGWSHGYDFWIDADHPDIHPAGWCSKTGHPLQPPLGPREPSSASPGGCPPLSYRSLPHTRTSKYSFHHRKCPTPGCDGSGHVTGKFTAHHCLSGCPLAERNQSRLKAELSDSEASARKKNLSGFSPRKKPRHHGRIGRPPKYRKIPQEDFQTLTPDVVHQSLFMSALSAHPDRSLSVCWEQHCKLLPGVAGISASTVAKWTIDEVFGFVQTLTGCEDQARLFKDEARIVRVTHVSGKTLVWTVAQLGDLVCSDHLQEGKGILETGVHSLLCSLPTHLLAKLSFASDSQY
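Displacement of a biotinylated histone H3(1-15) peptide monomethylated at Lys9 (75 nM) from L3MBTL1 (50 nM) was measured by AlphaScreen after a 30 min room-temperature compound incubation; cefsulodin titration served as intraplate control.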
POLH inh: DNA polymerase eta (human) inhibition. Q9Y253. Potency, µM (highest dose often 114 µM), inactives show top-dose activity change, negative = inhibition, most hits filed as inhibitors. recombinant Pol eta, fluorescent DNA replication assay. AID 588591. 390,000 tested, 1.2% active; note: % is set by controls: 0 for no effect and ±100 for the full control effect
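Pol eta (10 nM) was preincubated with compounds for 15 min at room temperature, after which fluorescent replication substrate (50 nM final) was added to start the reaction. Fluorescence was read kinetically at 0 and 10 min.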
* marks the source's active call; other numbers are inactive results; ? = inconclusive; · = no result given; [ ] = remark or other dose. Compounds with a hit are over-represented: about 2.5% of the library has one in this group of screens. Calls come from the whole dose curve; as a rule, active = well fitted curve in the direction sought with a large enough effect; inconclusive = small, poorly fitted or top-dose-only effect, or another doubt; inactive = no such curve, though single readings can be large; an effect the other way counts as inactive or inconclusive. Potency is the fitted concentration of half-maximal effect.

SMILES	Pol iota inh	APEX1 inh	Pol beta inh	Pol kappa inh	L3MBTL1 block	POLH inh
O=C(COC(=O)Cc1ccc(S(=O)(=O)N2CCOCC2)s1)NCc1ccccc1	16.8%	-7.8%	0.1%	-21.2%	-1.6%	?
COc1ccc(CCNC(=O)Cn2cc(S(=O)(=O)Cc3cccc(Cl)c3)c3ccccc32)cc1OC	30.9%	·	0.2%	-8.6%	·	-21.6%
CC(=O)c1cccc(-n2c(CCC(=O)O)ccc2-c2cccs2)c1	50.1µM*	-3.4%	?	-33.7%	-8.7%	?
CCn1c(=O)cc(SCC(=O)NCc2ccc(F)cc2Cl)c2ccccc21	42.6%	·	-1.1%	-1.3%	·	-22.3%
CC(=O)Nc1ccc(S(=O)(=O)N2CCCN(c3nc(C)cc(C)c3C#N)CC2)cc1	-7.6%	-8.7%	?	7.0%	·	-14.8%
CC(C)c1ccc(NC(=O)C[n+]2ccn(C3=C([O-])c4ccccc4C3=O)c2)cc1	?	-0.7%	?	-43.6%	?	79.4µM*
CC(C)N1C(=O)S/C(=C/c2ccc(Sc3nc4ccccc4[nH]3)o2)C1=O	7.9%	-7.7%	-25.9%	-24.1%	-0.1%	-19.6%
[N-]=C=C1C(=O)NC(=O)C([n+]2ccc(-c3ccncc3)cc2)C1c1ccccc1C(F)(F)F (stereo not drawn)	15.8µM*	-3.2%	-1.1%	-12.5%	·	-24.6%
O=C1N=C2N(CCN3CCCCC3)c3ccccc3N2/C1=C\c1ccc([N+](=O)[O-])o1	·	0.4%	33.3%	·	13.6%	·
CN(C)c1ccc(-c2nc(NC3CCNCC3)c3ccccc3n2)cc1	·	?	·	31.6µM*	·	·
COc1ccc(NC(=O)CCn2c(=S)[nH]c3ccccc3c2=O)cc1Cl	·	·	·	·	·	35.5µM*
CC(=O)NC(c1ccco1)c1cc(F)c2cccnc2c1O (stereo not drawn)	1.3%	29.4%	·	-10.4%	14.1µM*	-11.2%
O=C(N/N=C\C=C\c1ccc([N+](=O)[O-])o1)c1cccs1	5.01µM*	-75.1%	31.6µM*	79.4µM*	·	50.1µM*
O=[N+]([O-])c1ccc(/C=N/N=C/c2ccc([N+](=O)[O-])o2)o1	22.4µM*	?	-25.9%	?	?	?
O=C(O)c1ccc(CSc2nnc(-c3cccc(S(=O)(=O)NC4CCCC4)c3)n2-c2ccc(F)cc2)cc1	·	61.4%	·	·	·	·
Cc1nc(-c2ccc(F)cc2)sc1CCNC(=O)c1cccs1	?	·	-2.6%	-12.8%[60.1 µM]	·	1.2%
CCOc1ccccc1CNC(=O)C1CCN(C2=NS(=O)(=O)C(c3ccc(C)c(C)c3)=C2C)CC1	2.4%	·	5.5%	-20.7%	·	·
O=C1c2ccccc2C(=O)N1Cc1ccco1	22.4%	0.2%	7.5%	-6.6%	11.1%[11.4 µM]	-2.9%
Cc1ccc(NS(=O)(=O)c2cccc3nsnc23)cc1	30.9%	9.6%	2.9%	0.8%	-15.9%	-10.8%
Cc1ccc([C@H]2C(C(=O)O)=CC[C@@H](c3cccc(Cl)c3)N2S(=O)(=O)c2ccc(C)cc2)cc1	-7.7%	·	·	7.3%	·	-5.2%
Cc1ccc(C2(SCC(N)C(=O)O)c3ccccc3-c3ccccc32)cc1 (stereo not drawn)	?	·	·	?	·	22.4µM*
O=C(N/N=C/c1ccc(F)cc1)c1ccccc1	31.8%	17.7%	24.0%	-0.3%	·	-5.1%
O=C(O)c1ccc2c(c1)C(=O)N(N1C(=O)c3ccccc3C1=O)C2=O	18.4%	0.5%	25.1µM*	-11.7%	2.8%	-3.9%
Cn1nc(-c2ccc(OCC(=O)Nc3cccnc3)cc2)c2ccccc2c1=O	-5.9%	3.3%	-10.1%	-8.0%	-8.4%	-3.6%
O=C(/C=C/c1ccc2c(c1)OCO2)Nc1nc(-c2ccc(F)cc2F)cs1	·	-3.9%	22.4µM*	·	-10.3%	·
SMILES	Pol iota inh	APEX1 inh	Pol beta inh	Pol kappa inh	L3MBTL1 block	POLH inh
Cc1cccc(N(C)S(=O)(=O)c2ccc3c(c2)C(C)(C)C(=O)N3C)c1	?	-21.6%	22.4µM*	?	-3.8%	?
CCC(=O)NC(c1ccc(C)cc1)c1cc(Cl)c2cccnc2c1O (stereo not drawn)	54.0%	1.4%	·	2.2%	39.9%	-21.1%
O=C[C@H](O)[C@@H](O)[C@H](O)[C@H](O)CO	·	-2.1%	·	·	·	·
Cc1cccc2cc(/C=N/Nc3ccc(C(=O)O)cc3)c(Cl)nc12	5.3%	9.5%	?	-9.1%	·	?
NC(CSC(c1ccccc1)(c1ccccc1)c1ccccc1)C(=O)O (stereo not drawn)	?	·	·	-18.8%	·	?
Nc1[nH]n2c(=O)cc(-c3ccccc3)nc2c1N=Nc1ccc(S(N)(=O)=O)cc1	34.8%	8.91µM*	-23.9%	-30.9%	-17.3%	-12.9%
COC(=O)c1ccn(CC(=O)NC2CCCCC2)n1	-20.0%	29.9µM*	39.8µM*	-20.8%	·	?
CCc1ccc(NC(=O)c2ccc3c(c2)C(=O)N(Cc2ccco2)C3=O)cc1	?	-8.5%	20µM*	50.1µM*	?	20µM*
O=C1C(=Cc2ccco2)CCCC1=Cc1ccco1	20µM*	·	·	50.1µM*	·	22.4µM*
COc1cccc(C2C(C#N)=C(N)Oc3cc(C)n(Cc4ccco4)c(=O)c32)c1 (stereo not drawn)	-4.0%	13.7%	13.7%	0.0%	-7.7%	-12.3%
COc1ccc(S(=O)(=O)NC(C)C(=O)NCc2ccncc2)cc1OC (stereo not drawn)	89.1µM*	24.4%	0.4%	0.9%	·	-16.2%
O=C(c1cnccn1)N1CCC2(CCN(Cc3ccncc3)CC2)CC1	·	3.8%	·	-6.4%[60.1 µM]	·	·
O=C(Nc1ccccc1O)c1ccc2c(c1)C(=O)N(N1C(=O)c3ccccc3C1=O)C2=O	6.9%	3.7%	28.2µM*	-13.1%	·	-19.6%
CC(=O)N1CCn2c3c(c(=O)c4cc(C)ccc42)CCC31 (stereo not drawn)	22.4µM*	-0.6%	-3.1%	-21.8%	·	3.5%
Cc1ccc(NC(=O)CSCC(=O)Nc2ncc3c(n2)CC(c2ccco2)CC3=O)cc1 (stereo not drawn)	28.2µM*	?	?	?	?	?
COC(=O)C(C)Sc1n[nH]c(=S)s1 (stereo not drawn)	12.9%	1.2%	16.1%	8.7%	·	-20.5%
Cc1cc(Nc2ccc(O)cc2)ccc1N	20µM*	9.1%	·	-26.1%	-19.1%	·
O=c1[nH]c(=O)n([C@H]2C[C@@H](O)[C@@H](CO)O2)cc1C=CBr	·	·	·	1.0%[60.1 µM]	·	·
